The source of these data is PubChem BioAssay (NCI).

The nature of assay [1]: NCI Yeast Anticancer Drug Screen. Data for the rad50 strain (AID 155).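 Note: 0% = growth of vehicle-only cultures of the same strain.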 The settings on record: S. cerevisiae rad50 strain growth inhibition, active compounds read high. The method in brief:
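Cells are treated with compound, grown, and their growth is then scored against vehicle-only cultures of the same repair-deficient yeast strain.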

Assay [2] is described as follows: NCI Yeast Anticancer Drug Screen. Data for the mec2-1 strain (AID 157). To be noted: S. cerevisiae mec2-1 strain, active compounds read high. The method in brief: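 Yeast mec2-1 mutant treated with compound. Readout: growth inhibition vs vehicle controls.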
The nature of assay [3]: NCI Yeast Anticancer Drug Screen. Data for the sgs1 mgt1 strain (AID 161).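 Note: 0% = growth of cultures given vehicle only.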 To be noted: S. cerevisiae sgs1 mgt1 strain, active compounds read high. The method in brief: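 Genetically altered yeast, compound exposure, growth inhibition relative to vehicle.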
Assay [4] can be described thus: NCI Yeast Anticancer Drug Screen. Data for the cln2 rad14 strain (AID 165).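 Note: 0% = growth equal to vehicle treated cultures.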 To be noted: S. cerevisiae cln2 rad14 strain, active compounds read high. The method in brief: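 cln2 rad14 yeast strain; compound exposure; growth inhibition read vs vehicle controls.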
Assay [5] is described as follows: NCI Yeast Anticancer Drug Screen. Data for the bub3 strain (AID 167). The settings on record: S. cerevisiae bub3 mutant strain, active compounds read high. The method in brief: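 Part of a panel of yeast mutants defective in DNA damage repair or cell cycle regulation. Each strain is grown with compound, and inhibition is calculated relative to solvent-treated cultures.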

Assay [6] is described as follows: NCI Yeast Anticancer Drug Screen. Data for the mlh1 rad18 strain (AID 175). To be noted: S. cerevisiae mlh1 rad18 strain growth inhibition, active compounds read high. The method in brief:
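Yeast w/ defined DNA-repair lesions; compound exposure; growth vs vehicle controls → % inhibition.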

The mark [7] stands for this setting: at 5.0 µM (retest, dose inferred, filed as 0.5).
Where [8] appears, read: at 50.0 µM (retest, dose inferred, filed as 5.0).

About 79,000 compounds went through this panel and 15% of them were active in at least one assay; those are over-represented in the sample as a whole. A number with no mark means an inactive call. Calls of active or inactive are those of the source. Cut-off read from the data, not from the text of the source: active = growth inhibition above about 70%; inactive = the rest.

Regarding `COC1=CC(=O)c2ncc(Cl)cc2C1=O`, the growth inhibition was -4% in assay [1] (setting [7]); 97% (active) in assay [1] (setting [8]); 96% (active) in assay [1] (at 50.0 µM); -2% in assay [2] (setting [7]); 92% (active) in assay [2] (setting [8]); 95.5% (active) in assay [2] (at 50.0 µM). Further, the growth inhibition was -9% in assay [3] (setting [7]); 89% (active) in assay [3] (setting [8]); 93.2% (active) in assay [3] (at 50.0 µM); -10% in assay [4] (setting [7]); 96% (active) in assay [4] (setting [8]); 97.3% (active) in assay [4] (at 50.0 µM). Besides, the growth inhibition was -40% in assay [5] (setting [7]); 88% (active) in assay [5] (setting [8]); 83.5% (active) in assay [5] (at 50.0 µM); 28% in assay [6] (setting [7]); 97% (active) in assay [6] (setting [8]); 98.3% (active) in assay [6] (at 50.0 µM).
As for `Cc1ccc(C)c([N+](=O)[O-])c1`, the growth inhibition is -2% in assay [1] (setting [7]); 11% in assay [1] (setting [8]); 51.1% in assay [1] (at 50.0 µM); 1% in assay [2] (setting [7]); -2% in assay [2] (setting [8]); 17.6% in assay [2] (at 50.0 µM). Besides, the growth inhibition is -1% in assay [3] (setting [7]); -2% in assay [3] (setting [8]); 13.8% in assay [3] (at 50.0 µM); 1% in assay [4] (setting [7]); 1% in assay [4] (setting [8]); -7.1% in assay [4] (at 50.0 µM). Moreover, the growth inhibition was -1% in assay [5] (setting [7]); 1% in assay [5] (setting [8]); 6.25% in assay [5] (at 50.0 µM); 0% in assay [6] (setting [7]); 12% in assay [6] (setting [8]); 28.2% in assay [6] (at 50.0 µM).
Turning to `CC(NNC(=S)N1CCCC1)c1ccccn1` (configuration not stated), the growth inhibition in assay [1] (setting [7]) was 63%; in assay [1] (setting [8]) it was 97% (active); in assay [1] (at 50.0 µM), 98.8% (active); in assay [2] (setting [7]), 52%; in assay [2] (setting [8]) it was 98% (active); in assay [2] (at 50.0 µM), 98.7% (active). Besides, the growth inhibition is 63% in assay [3] (setting [7]); 98% (active) in assay [3] (setting [8]); 98.9% (active) in assay [3] (at 50.0 µM); 48% in assay [4] (setting [7]); 98% (active) in assay [4] (setting [8]); 99% (active) in assay [4] (at 50.0 µM). The growth inhibition in assay [5] (setting [7]) is 53%; in assay [5] (setting [8]), 98% (active); in assay [5] (at 50.0 µM), 99.2% (active); in assay [6] (setting [7]) it was 60%; in assay [6] (setting [8]) it was 98% (active); in assay [6] (at 50.0 µM) it was 98.8% (active).
`OCc1cc2c([nH]c3ccccc32)c(C(O)CO)n1` (configuration not stated): the growth inhibition was -2% in assay [1] (setting [7]); -6% in assay [1] (setting [8]); 92.9% (active) in assay [1] (at 50.0 µM); 0% in assay [2] (setting [7]); -3% in assay [2] (setting [8]); 94.5% (active) in assay [2] (at 50.0 µM). For the same molecule, the growth inhibition in assay [3] (setting [7]) is -2%; in assay [3] (setting [8]), -3%; in assay [3] (at 50.0 µM), 94.5% (active); in assay [4] (setting [7]), 0%; in assay [4] (setting [8]), -1%; in assay [4] (at 50.0 µM), 92.7% (active). Also, the growth inhibition in assay [5] (setting [7]) was 2%; in assay [5] (setting [8]), -2%; in assay [5] (at 50.0 µM), 93.3% (active); in assay [6] (setting [7]), 1%; in assay [6] (setting [8]), -4%; in assay [6] (at 50.0 µM), -68.3%.
Turning to `C=C1C(=O)[C@]23C[C@H]1CC[C@H]2[C@@]12CO[C@@H](O)[C@@H]1C(C)(C)[C@@H](O)C[C@@H]2OC3=O`, the growth inhibition in assay [1] (setting [7]) was 8%; in assay [1] (setting [8]), 6%; in assay [1] (at 50.0 µM), 2.3%; in assay [2] (setting [7]) it was -19%; in assay [2] (setting [8]), 79% (active); in assay [2] (at 50.0 µM) it was -5.25%. Besides, the growth inhibition in assay [3] (setting [7]) was 9%; in assay [3] (setting [8]) it was 27%; in assay [3] (at 50.0 µM), 25.4%; in assay [4] (setting [7]), -7%; in assay [4] (setting [8]), 95% (active); in assay [4] (at 50.0 µM) it was 67.2%. Besides, the growth inhibition in assay [5] (setting [7]) was -5%; in assay [5] (setting [8]) it was 95% (active); in assay [5] (at 50.0 µM) it was -0.9%; in assay [6] (setting [7]), -1%; in assay [6] (setting [8]) it was 11%; in assay [6] (at 50.0 µM), 24.4%.
Consider `CCOC(=O)CC[P+](Cc1ccccc1)(c1ccccc1)c1ccccc1`, for which the growth inhibition in assay [1] (setting [7]) was -32%; in assay [1] (setting [8]), 14%; in assay [1] (at 50.0 µM) it was 64.9%; in assay [2] (setting [7]), 0%; in assay [2] (setting [8]), 0%; in assay [2] (at 50.0 µM), -1.5%. The growth inhibition in assay [3] (setting [7]) was 2%; in assay [3] (setting [8]), 3%; in assay [3] (at 50.0 µM), 12.7%; in assay [4] (setting [7]) it was 4%; in assay [4] (setting [8]), -2%; in assay [4] (at 50.0 µM) it was -15.4%. For the same molecule, the growth inhibition is 1% in assay [5] (setting [7]); 4% in assay [5] (setting [8]); 18.4% in assay [5] (at 50.0 µM); 7% in assay [6] (setting [7]); 21% in assay [6] (setting [8]); 11% in assay [6] (at 50.0 µM).
`CC1=NC(C)C(C)S1` (configuration not stated): the growth inhibition in assay [1] (setting [7]) was -1%; in assay [1] (setting [8]) it was 3%; in assay [1] (at 50.0 µM), 9.45%; in assay [2] (setting [7]) it was 0%; in assay [2] (setting [8]), 0%; in assay [2] (at 50.0 µM), 5.5%. In addition, the growth inhibition is -1% in assay [3] (setting [7]); 1% in assay [3] (setting [8]); -2.5% in assay [3] (at 50.0 µM); 4% in assay [4] (setting [7]); 0% in assay [4] (setting [8]); 16.1% in assay [4] (at 50.0 µM). The growth inhibition in assay [5] (setting [7]) is 3%; in assay [5] (setting [8]) it was 3%; in assay [5] (at 50.0 µM) it was 55.9%; in assay [6] (setting [7]), 2%; in assay [6] (setting [8]), 4%; in assay [6] (at 50.0 µM) it was 12.7%.
For the molecule `C/C(=N\NC(=O)C[n+]1ccccc1)c1sc(-c2nc(C)c(/C(C)=N/NC(=O)C[n+]3ccccc3)s2)nc1C`, the growth inhibition was 95% (active) in assay [1] (setting [7]); 97% (active) in assay [1] (setting [8]); 97.2% (active) in assay [1] (at 50.0 µM); 97% (active) in assay [2] (setting [7]); 99% (active) in assay [2] (setting [8]); 96.8% (active) in assay [2] (at 50.0 µM). Also, the growth inhibition was 98% (active) in assay [3] (setting [7]); 97% (active) in assay [3] (setting [8]); 96.9% (active) in assay [3] (at 50.0 µM); 92% (active) in assay [4] (setting [7]); 97% (active) in assay [4] (setting [8]); 93% (active) in assay [4] (at 50.0 µM). Further, the growth inhibition was 95% (active) in assay [5] (setting [7]); 97% (active) in assay [5] (setting [8]); 96.8% (active) in assay [5] (at 50.0 µM); 93% (active) in assay [6] (setting [7]); 98% (active) in assay [6] (setting [8]); 96.4% (active) in assay [6] (at 50.0 µM).
As to `O=C1Nc2c(Cl)cc(Cl)cc2/C1=N/N=C/c1ccccc1O`, the growth inhibition in assay [1] (setting [7]) is 12%; in assay [1] (setting [8]) it was 41%; in assay [1] (at 50.0 µM) it was 3.5%; in assay [2] (setting [7]) it was 13%; in assay [2] (setting [8]) it was 42%; in assay [2] (at 50.0 µM) it was 17.1%. The growth inhibition in assay [3] (setting [7]) is 10%; in assay [3] (setting [8]), 41%; in assay [3] (at 50.0 µM), 87.2% (active); in assay [4] (setting [7]), 15%; in assay [4] (setting [8]) it was 48%; in assay [4] (at 50.0 µM) it was 89.8% (active). Further, the growth inhibition in assay [5] (setting [7]) is 18%; in assay [5] (setting [8]), 54%; in assay [5] (at 50.0 µM), 88.2% (active); in assay [6] (setting [7]) it was 15%; in assay [6] (setting [8]), 72% (active); in assay [6] (at 50.0 µM), 91% (active).
